{"source": "PubChem BioAssay AID1458", "about": "(National Center for Advancing Translational Sciences (NCATS), 2008)", "note": "Out of some 210,000 compounds screened, about 5,900 (2.8%) were called active. Not shown: some 5% with an inconclusive outcome. Calls follow the shape of the dose curve; as a rule, active = well fitted activation curve with a large enough effect; inconclusive = small, poorly fitted or top-dose-only effect; inactive = no such curve, though single readings can be large or run the other way. The entries come from a sample that favours actives as a whole. Potency is read from the fitted curve at half-maximal effect."}
{"test": "qHTS Assay for Enhancers of SMN2 Splice Variant Expression; also: nearly all actives have a fitted effect of over 55% in size; as to activity change, positive = activation: % of control where 0% means no effect", "settings": "HEK293 SMN2-luciferase splicing reporter, luminescence, 30-36 h; series mostly up to 46.1 µM; activity change, positive = activation: at the top concentration", "in_short": "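qHTS luciferase splicing reporter: luminescence rises when SMN2 exon 7 is included in transfected HEK293 cells. Compound exposure lasted 30-36 h at 37C, with 4.5 mM final sodium butyrate as control, followed by a ONE-Glo read.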"}
{"smiles": "OC(COc1ccc2ccccc2c1)Cn1cncn1", "note": "(stereo unspecified)", "activity change, positive = activation": "10.2% (inactive)"}
{"smiles": "Cc1cccc(N2CCN(C(=O)c3oc(=O)c4ccccc4c3-c3ccccc3)CC2)c1C", "activity change, positive = activation": "-0.849% (inactive)"}
{"smiles": "Cc1ccc(C(=O)Cc2nnc(C)s2)cc1", "Potency": "12.6 µM (active)"}
{"smiles": "Cc1ccnc(NC(=O)c2ccoc2C)c1", "Potency": "15.8 µM (active)"}
{"smiles": "COc1cccc(-c2nc(CS(=O)(=O)CC(=O)NCCc3ccc(OC)c(OC)c3)c(C)o2)c1", "activity change, positive = activation": "-49.1% (inactive)"}
{"smiles": "C=CCNc1cnn(-c2ccc(C)cc2)c(=O)c1Cl", "Potency": "11.2 µM (active)"}
{"smiles": "COc1ccc(Nc2ncc3c(n2)CCN(C(=O)OC(C)(C)C)C3)cc1", "activity change, positive = activation": "19.1% (inactive)"}
{"smiles": "CC(C)CNC(=S)Nc1ccc(F)cc1", "activity change, positive = activation": "26.9% (inactive)"}
{"smiles": "N#C/C(=C\\c1ccccc1F)c1nc2ccccc2c(=O)[nH]1", "activity change, positive = activation": "-1.96% (inactive)"}
{"smiles": "CCOCCCNC(=O)c1cn(CC)c2ccc(S(=O)(=O)N3CCc4ccccc4C3)cc2c1=O", "activity change, positive = activation": "-7.64% (inactive)"}
{"smiles": "NC(=NC(=O)c1ccccc1)N1CCOCC1", "activity change, positive = activation": "8.74% (inactive)"}
{"smiles": "CC(C)c1ccc(C(=O)NCCCc2ccccc2)cc1", "Potency": "14.1 µM (active)"}
{"smiles": "O=C(Nc1ccc(-c2nnc(-c3ccccc3)o2)cc1)C1CCCO1", "note": "(stereo unspecified)", "Potency": "3.55 µM (active)"}
{"smiles": "O=C(O)c1ccc(NC(=O)C2CCCCC2)cc1", "activity change, positive = activation": "4.05% (inactive)"}
{"smiles": "Cc1nc(C)c(-c2csc(NCCc3ccccc3)n2)s1", "activity change, positive = activation": "-52.2% (inactive)"}
{"smiles": "COCn1c(COc2ccccc2)nc2ccccc21", "Potency": "12.6 µM (active)"}
{"smiles": "COc1ccc(Cl)cc1NC(=O)c1sc2nc3c(cc2c1N)CN(C)CC3", "activity change, positive = activation": "9.66% (inactive)"}
{"smiles": "CCOc1ccc(-c2n[nH]c3c2C(c2ccccc2OC)N(c2ccc(Br)cc2)C3=O)cc1", "note": "(stereo unspecified)", "activity change, positive = activation": "1.33% (inactive)"}
{"smiles": "CCOC(=O)N1CCc2c(sc3c2c(=O)n(-c2ccc(CC)cc2)c(=O)n3C)C1", "activity change, positive = activation": "-4.84% (inactive)"}
{"smiles": "CCOc1ccc(S(=O)(=O)N(CC(=O)NCCSCc2ccc(C)cc2)c2ccccc2)cc1", "activity change, positive = activation": "-13.4% (inactive)"}
{"smiles": "Cc1ccc(-c2cc(C(F)(F)F)c(C#N)c(SCC(=O)Nc3ccccc3)n2)cc1", "activity change, positive = activation": "3.98% (inactive)"}
{"smiles": "COCc1cc(C)nc(SCC(=O)Nc2cccc(C)c2)c1C#N", "activity change, positive = activation": "-0.269% (inactive)"}
{"smiles": "O=C(CCS(=O)(=O)c1cc(Br)cc2c1N(C(=O)C1CC1)CC2)Nc1ccc(C(F)(F)F)cc1", "activity change, positive = activation": "1.62% (inactive)"}
{"smiles": "CCC(=O)N1CCc2cc(S(=O)(=O)NC(CC(C)C)C(=O)NCCc3cccc(C)c3)ccc21", "note": "(stereo unspecified)", "activity change, positive = activation": "-12.6% (inactive)"}
{"smiles": "CC(=O)Nc1ccc(C(=O)Nc2nc(-c3cc(C)n(Cc4ccccc4)c3C)cs2)cc1", "activity change, positive = activation": "-33.5% (inactive)"}
{"smiles": "Cc1cccc(CSc2nc3ccncc3n2CC(=O)N(C)C2CCCCC2)c1", "activity change, positive = activation": "3.04% (inactive)"}
{"smiles": "COc1ccc(NC(=O)NC(C)c2c(-n3cccc3)sc(C)c2C)cc1OC", "note": "(stereo unspecified)", "activity change, positive = activation": "-12.4% (inactive)"}
{"smiles": "CCOC(=O)C1CCN(C(=O)CSc2c3c(nc4ccc(Cl)cc24)CCCC3)CC1", "activity change, positive = activation": "-23.6% (inactive)"}
{"smiles": "Cc1cccc(OCC(=O)N(Cc2ccc(C(C)C)cc2)Cc2ccco2)c1C", "activity change, positive = activation": "2.91% (inactive)"}
{"smiles": "CCCN1CCN(CCCNC(=O)CN2C(=O)COc3ccccc32)CC1", "activity change, positive = activation": "1.45% (inactive)"}
{"smiles": "Cc1nn(C)cc1C(=O)NNC(=S)Nc1ccc(Cl)cc1", "activity change, positive = activation": "8.55% (inactive)"}
{"smiles": "CCOc1ccc(Nc2nc(Cl)nc(N3CCN(c4ccc(OC)cc4)CC3)n2)cc1", "activity change, positive = activation": "-50.9% (inactive)"}
{"smiles": "COc1ccc(Nc2ncc(F)c(N3CCOCC3)n2)cc1", "Potency": "10 µM (active)"}
{"smiles": "CC1CCCCN1Cc1c(O)ccc2c(=O)c(-c3cccc(Cl)c3)c(C(F)(F)F)oc12", "note": "(stereo unspecified)", "activity change, positive = activation": "0.89% (inactive)"}
{"smiles": "O=C(Nc1ccc(Br)cn1)c1ccc([N+](=O)[O-])cc1Cl", "Potency": "7.08 µM (active)"}
{"smiles": "Cc1ccc(C)c(N2CCN(C(=O)CN3C(=O)COc4ccc(S(=O)(=O)N5CCCCCC5)cc43)CC2)c1", "activity change, positive = activation": "6.26% (inactive)"}
{"smiles": "CCOC(=O)c1ccccc1NC(=O)c1nn(-c2ccc(OC)c(Cl)c2)c(=O)c2c1c1ccccc1n2C", "activity change, positive = activation": "-6.12% (inactive)"}
{"smiles": "CC(C)(C)c1ccc(/C=C/C(=O)Nc2ncccn2)cc1", "Potency": "22.4 µM (active)"}
{"smiles": "CSc1ccccc1-c1nnc(-c2ccc(Cl)cc2)o1", "Potency": "14.1 µM (active)"}
{"smiles": "Cc1cccc(NC(=O)Cn2c(=O)n(CCC(C)C)c(=O)c3cccnc32)c1", "activity change, positive = activation": "1.67% (inactive)"}
{"smiles": "COc1cccc(C(=O)Nc2ccc(NC(=O)c3ccco3)cn2)c1", "activity change, positive = activation": "-2.24% (inactive)"}
{"smiles": "Brc1ccc2c(c1)NC(c1cccnc1)=NC(c1ccccc1)=N2", "activity change, positive = activation": "26.1% (inactive)"}
{"smiles": "CCc1ccc(NC2Nc3cc(C)nn3S2)cc1", "note": "(stereo unspecified)", "Potency": "11.2 µM (active)"}
{"smiles": "CCCCn1c(CNC(=O)C23CC4CC(CC(C4)C2)C3)nnc1SCC(=O)Nc1ccc(C)cc1", "activity change, positive = activation": "5.94% (inactive)"}
{"smiles": "CC(C)c1ccc(OCC(=O)N(Cc2ccc(N(C)C)cc2)C2CCS(=O)(=O)C2)cc1", "note": "(stereo unspecified)", "activity change, positive = activation": "-13.2% (inactive)"}
{"smiles": "CC(C)Nc1nnc(SCC(=O)c2c[nH]c3ccccc23)s1", "activity change, positive = activation": "-12.7% [at 1.84 µM] (inactive)"}
{"smiles": "COc1ccccc1N1CCN(c2ncnc3onc(-c4cccc(Cl)c4)c23)CC1", "activity change, positive = activation": "-0.084% (inactive)"}
{"smiles": "Cc1ccnc(NC(=O)CCCOc2ccccc2)c1", "activity change, positive = activation": "-24.8% (inactive)"}
{"smiles": "COc1ccc(C2=NOC3(CC(=O)N(c4ccc(C)cc4)C3=O)C2)cc1", "note": "(stereo unspecified)", "activity change, positive = activation": "-1.53% (inactive)"}
{"smiles": "CCCN(CCC)c1ccc(C(O)c2nnc(-c3ccccc3)o2)cc1", "note": "(stereo unspecified)", "activity change, positive = activation": "-65.9% (inactive)"}
{"smiles": "COc1cc(CN(CC2CCCO2)C(=O)c2ccccc2F)cc(OC)c1OC", "note": "(stereo unspecified)", "activity change, positive = activation": "-5.28% (inactive)"}
